SW480 rereplic – induces DNA re-replication in SW480 colon adenocarcinoma cells | 340,000 compounds, 1.8% hits | SW480 DNA re-replication, Hoechst DNA content imaging, 48 h | Potency, µM (highest dose often 46.1 µM), for inactives: at the highest dose re-replication activation, most hits filed as activators | AID 624297; further: % of control where 0% means no effect; nearly all actives have a fitted effect of over 55% in size
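Compounds, transferred as 23 nL by pin tool, were incubated with cells for 48 hr; DNA content per nucleus was then quantified by Hoechst staining and fluorescence plate imaging.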
KB-V1 cytotox – kills drug-selected multidrug resistant KB-V1 cells | KB-V1 MDR cells viability, CellTiter-Glo, 72 h | 400,000 compounds, 3.4% hits | Potency, µM (titrated, usually from 46.1 µM), most hits filed as cytotoxic; further: on the % scale 0 is the no-effect control and ±100 the full control effect; nearly all actives have a fitted effect of over 60% in size
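KB-V1 MDR subline cells in DMEM (phenol-red free, 10% FBS) exposed to compounds in qHTS concentration series for 72 h at 37 degrees C. Viability read by CellTiter-Glo luminescence; concentration-effect curves fitted after normalization and correction.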
PINK1 modulator – changes PINK1 expression; PINK1 immunofluorescence, high-content cytometry, 24 h; Potency, µM (doses to about 76.6 µM), for the others: at the highest dose activation (PINK1 increase), usual class: activators; 410,000 compounds, 0.2% hits; AID 624263; active means well fitted activation curve with a large enough effect; inconclusive means small, poorly fitted or top-dose-only effect; cell line not stated here; further: % of control where 0% means no effect; nearly all actives have a fitted effect of over 65% in size
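Stable cell line treated 24 h with compounds at 5 concentrations (CCCP controls), then fixed and immunostained for PINK1 plus nuclear and cell stains; PINK1 immunofluorescence quantified by laser-scanning microplate cytometry.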
MCF10A rereplic – inducers of DNA re-replication in MCF 10A breast cells | MCF 10A DNA re-replication, Hoechst nuclear intensity, 48 h | Potency, µM (top dose mostly 46.1 µM), for inactives: at the highest dose activity, positive = re-replication, hits mostly activators | 350,000 compounds, 2.9% hits; further: % of control where 0% means no effect; nearly all actives have a fitted effect of over 50% in size
KB-3-1 cytotox – KB-3-1 parental cell cytotoxicity; Potency, µM (doses to about 46.1 µM), usual class: cytotoxic; KB-3-1 viability, CellTiter-Glo ATP luminescence, 72 h; 400,000 compounds, 1.4% hits; further: on the % scale 0 is the no-effect control and ±100 the full control effect; nearly all actives have a fitted effect of over 60% in size
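Multi-concentration cytotoxicity screen in KB-3-1 cells grown in DMEM lacking phenol red with 10% FBS. After 72 h at 37 °C with compound, ATP-dependent luminescence was recorded.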
Numbers without * were called inactive; [ ] = another dose, or the depositor's remark. This is a sample that favours compounds with a hit; in the whole collection about 6.7% have one here. Unless noted, the call rests on the fitted dose curve; in most records, active means well fitted curve in the direction sought with a large enough effect; inconclusive means small, poorly fitted or top-dose-only effect, or another doubt; inactive means no such curve, though single readings can be large; an effect the other way counts as inactive or inconclusive. Potency means the concentration at half of the fitted maximal effect.

Results for COC(=O)c1ccc2nc(-c3ccc(C)cc3)c(Cc3ccsc3)n2c1 ?
KB-V1 cytotox: inconclusive; PINK1 modulator: 2%; KB-3-1 cytotox: inconclusive

How did Cc1ccccc1NC(=O)Cc1nc(COC(=O)Cc2c(F)cccc2Cl)cs1 do in these assays?
SW480 rereplic: -2%; KB-V1 cytotox: inactive; PINK1 modulator: 0%; MCF10A rereplic: 15%; KB-3-1 cytotox: inactive

What do the screens show for `COC(=O)[C@@H]1CCCN1Cc1ccc2c(c1)CN(Cc1cccn1-c1ccccn1)CCO2`?
PINK1 modulator: 1%

How did Cc1c(C(=O)N2CCN(c3ccc(C(F)(F)F)cn3)CC2)oc2ccccc12 do in these assays?
SW480 rereplic: -6%; KB-V1 cytotox: inactive; PINK1 modulator: -1%; MCF10A rereplic: 23µM*; KB-3-1 cytotox: inactive

How did Cn1c(=O)c2c(nc(N3CCN(c4ccccn4)CC3)n2Cc2ccc(Cl)cc2Cl)n(C)c1=O do in these assays?
SW480 rereplic: -6%; KB-V1 cytotox: 0.65µM*; PINK1 modulator: 0%; MCF10A rereplic: 0%; KB-3-1 cytotox: inactive

How did C/C(CC(=O)Nc1ccc(C)c(Cl)c1)=N\NC(=O)c1ccco1 do in these assays?
SW480 rereplic: -2%; KB-V1 cytotox: inconclusive; PINK1 modulator: 0%; MCF10A rereplic: 18µM*; KB-3-1 cytotox: inactive

Results for Cc1cc(NC(=O)Nc2cccc(C(F)(F)F)c2)n(C)n1 ?
SW480 rereplic: -6%; KB-V1 cytotox: inactive; PINK1 modulator: 1%; MCF10A rereplic: 23%; KB-3-1 cytotox: inactive

What do the screens show for `COc1ccc(C2=NNC(=Nc3cc(S(=O)(=O)N(C)C)ccc3C)SC2)c(OC)c1`?
SW480 rereplic: 19%; KB-V1 cytotox: inconclusive; PINK1 modulator: 2.8µM*; MCF10A rereplic: 4%; KB-3-1 cytotox: inconclusive

What do the screens show for `COc1ccc(CN(C)C(=O)Cc2ccc(OC)c(S(=O)(=O)N3CCOCC3)c2)cc1`?
SW480 rereplic: inconclusive; KB-V1 cytotox: inactive; PINK1 modulator: -2%; MCF10A rereplic: inconclusive; KB-3-1 cytotox: inactive

What do the screens show for `COc1ccc(N2CCN(C(=O)CCNS(=O)(=O)c3ccc(Br)s3)CC2)cc1`?
SW480 rereplic: -5%; KB-V1 cytotox: 13µM*; PINK1 modulator: 0%; MCF10A rereplic: 3%; KB-3-1 cytotox: inconclusive

How did O=C(Nc1ccc(S(=O)(=O)N2CCCCC2c2cccnc2)cc1)c1ccc(Br)cc1 (stereo not drawn) do in these assays?
KB-V1 cytotox: 12µM*; PINK1 modulator: 0%; KB-3-1 cytotox: inconclusive

What do the screens show for `Cc1ccc2nc(N3CCN(c4ccccc4)CC3)c(C=O)c(=O)n2c1`?
SW480 rereplic: 2%; KB-V1 cytotox: inactive; PINK1 modulator: 0%; MCF10A rereplic: -12%; KB-3-1 cytotox: inactive

What do the screens show for `O=C(c1ccc(F)cc1F)N1CCN(S(=O)(=O)c2ccc3c(c2)OCCO3)CC1`?
SW480 rereplic: 4%; KB-V1 cytotox: 16µM*; PINK1 modulator: 0%; MCF10A rereplic: 5%; KB-3-1 cytotox: inconclusive

How did COC(=O)[C@@]12C[C@@H](CC(=O)NCc3ccccc3)C(=O)N(Cc3ccc4c(c3)OCO4)C1=CCC(C)(C)C2 do in these assays?
KB-V1 cytotox: 21µM*; KB-3-1 cytotox: inconclusive

How did Cc1cc(C)c(Cn2c3ccccc3c3cnn(CC(=O)N4CCCCC4)c(=O)c32)c(C)c1 do in these assays?
KB-V1 cytotox: inactive; PINK1 modulator: 1%; KB-3-1 cytotox: inconclusive

How did O=C(CP(=O)(c1ccccc1)c1ccccc1)N/N=C/c1cc(Br)cc(Br)c1O do in these assays?
SW480 rereplic: inconclusive; KB-V1 cytotox: inconclusive; PINK1 modulator: inconclusive; MCF10A rereplic: 5.8µM*; KB-3-1 cytotox: inactive

Results for COc1cc(Br)c(CN2C(=O)NC3(CCCCCC3)C2=O)cc1OC ?
SW480 rereplic: 12%; KB-V1 cytotox: 6.5µM*; PINK1 modulator: 1%; MCF10A rereplic: 0%; KB-3-1 cytotox: inactive

Results for Cc1ccc2c(CSc3nc4ccccc4c(=O)n3CCCO)cc(=O)oc2c1C ?
SW480 rereplic: -1%; KB-V1 cytotox: inactive; PINK1 modulator: 1%; MCF10A rereplic: inconclusive; KB-3-1 cytotox: inactive

Compound activity as filed in PubChem.
